Among all 69,000 compounds or so, about 8,600 (12%) showed an effect of 50% or more. The entries come from a sample that favours strong results as a whole.
tested on: Plasmodium berghei; assay: Screen against P. berghei liver stage (PbLuc), transformed with Luciferase, at 10uM; assay type: functional, HepG2; conditions: tested at 10 uM

SMILES | INHIBITION
Cc1cccc(CN2CCN(c3ncnc4[nH]ccc34)CC2CCO)n1 (centres undefined) | 58.1%
CC(=O)NCC(=O)N1CCc2nc(-c3ccccc3)nc(C)c2CC1 | 37.9%
O=C(CN1CCCCC1Cn1cncn1)Nc1ccncc1 (centres undefined) | 23.2%
COCC(=O)N1CCC(c2noc3nc(C)cc(C(F)(F)F)c23)CC1 | 15.4%
Cc1ccc2c(c1)SCC(=O)N2Cc1noc(C2CCCO2)n1 (centres undefined) | 14.9%
CC(C)c1nc(C2CCCN2C(=O)c2ccc3nncn3c2)no1 (centres undefined) | 5.11%
CC(=O)N1Cc2nccn2CC(CNC(=O)c2cccnc2)C1 (centres undefined) | -48.4%
O=C(NC1CCS(=O)(=O)C1)N1CCN(c2cnccn2)CC1 (centres undefined) | 33%
CS(=O)(=O)NCC1CCCCN1C(=O)c1ccc(Br)s1 (centres undefined) | -50.5%
O=C(c1ccnnc1)N1CCN2C[C@H](Oc3cccnc3)C[C@H]2C1 | -10.2%
Cn1ccc(C(=O)NCc2ccccc2CN2CCCC2)cc1=O | 13.6%
Cc1cccc(CNC(=O)CC2CCN(S(C)(=O)=O)CC2)n1 | -20.6%
Cn1ccc(CN2CCCC23CCN(Cc2nccn2C)CC3)n1 | 27.6%
CC(C)CSCCCNC(=O)C1CCOCC1 | 6.54%
CN1CCN(C(=O)c2n[nH]c3c2CN(Cc2nccs2)CC3)CC1 | -105%
Cn1ncc(C(=O)N2CCOCC2)c1Cl | 0.57%
Cc1oc(C(=O)O)cc1S(=O)(=O)Nc1ccc(Cl)cc1F | -20.2%
O=C(Cc1ccc2c(c1)CCC2)N1CCCC1Cn1cccn1 (centres undefined) | 2.79%
O=C(NC1CCc2ccccc2C1)C1CCN(Cc2ccco2)CC1 (centres undefined) | 31%
Cc1nc(C2CCCN2Cc2nccn2CC(F)(F)F)no1 (centres undefined) | 21.6%
Cc1cccc(CN2CCn3cc(Cn4cccn4)nc3C2)n1 | -46.9%
CCC(C)NC(=O)Cn1c(Nc2cc(C)cc(C)c2)nc(C)cc1=O (centres undefined) | 55.4%
CCC(NCCn1cccn1)C(=O)Nc1cc(C)on1 (centres undefined) | 36.5%

SMILES | INHIBITION
Cc1cc(N2CCC(n3cc(CN4CCC[C@@H]4CO)nn3)CC2)ccn1 | 68.9%
Cc1nn(C)cc1CN(C)C(=O)c1cnccn1 | 8.7%
Fc1cccc(C2CCCCN2Cc2nc(-c3cnccn3)no2)c1 (centres undefined) | -12.6%
Cc1cc(NCc2cc(C)oc2C(F)(F)F)n2nc(C)cc2n1 | 79.2%
Cc1nc(N(Cc2ccncc2)CC2CCCO2)c2ccsc2n1 (centres undefined) | 40.8%
N#Cc1ccc(C(=O)NS(=O)(=O)c2ccc(F)c(F)c2)cc1 | 58.3%
O=C(Nc1ccccc1)C1CN(CC2CC2)CC12CCOCC2 (centres undefined) | 4.2%
Cc1cccc(COc2ccc(C(C)NS(N)(=O)=O)cc2)c1 (centres undefined) | 9.16%
CCO[C@@H]1CCN(c2ccc(C)nn2)[C@@H]1Cc1cnn(C)c1 | 24.8%
CCOC(=O)[C@]12CCCN(Cc3ccco3)C[C@H]1CN(CCN(C)C)C2 | -0.182%
Cc1ccc(C(=O)N(C)Cc2nccn2CC(F)(F)F)cn1 | -16.8%
O=C(NC1CC1)c1cnc2n1CCCC2 | -40.6%
CS(=O)(=O)c1ccc(C(=O)NCCNc2ncccn2)cc1 | -5.07%
Cc1nn(C)cc1-c1cc(C(=O)NCC(C)(C)c2ccc(F)cc2)n[nH]1 | 5.75%
CCCN1Cc2cc(Br)ccc2OCC1=O | 68%
Cc1cnn(CC2CCCCN2C(=O)Cc2c(C)noc2C)c1 (centres undefined) | 8.53%
CCCc1cc(CN(C)C2CCSCC2)n[nH]1 | 50.1%
CCCc1cc(C(=O)N2C[C@H]3CC=C(C)C[C@H]3C2)ccn1 | 6.66%
CNC(=O)C1(c2cnccn2)CCCN1C(=O)c1ccccc1C (centres undefined) | 30.4%
O=C1CCN(C(=O)NCc2ccccc2Oc2ccccc2)CCN1 | 11.4%
COc1cccc(OC2CN(C(=O)c3ccnc(OC)c3)C2)c1 | 49.9%
CS(=O)(=O)c1ccc(-c2nc(C(=O)N3CCCC3)n3ccccc23)cc1 | -42.9%
Nc1nc2c(c(N3CCSCC3)n1)CCN(Cc1ccccn1)CC2 | 66.5%

SMILES | INHIBITION
O=C(c1cscn1)N1C[C@@H](Oc2cccnc2)[C@H]2OCCC[C@H]21 | 2.58%
CCN(CCCNC(=O)c1ccc(C)[nH]c1=O)S(C)(=O)=O | 61%
c1ccc2oc(CN3CCCC3c3noc(C4CC4)n3)nc2c1 (centres undefined) | -87.5025%
c1cncc(OCC2CN(Cc3nccs3)Cc3nccn3C2)c1 (centres undefined) | 8.52%
CNS(=O)(=O)CC(=O)NCc1cc2c(s1)CCCCC2 | 28.9%
CCOCCCC(=O)N(C)C(c1cccc(F)c1)c1ccccn1 (centres undefined) | -18%
CN(C)C(=O)NCc1ncn2c1CN(Cc1cccs1)CCC2 | 52.3%
O=S(=O)(NC[C@]12COC[C@H]1CN(CCc1ccccc1)C2)C1CC1 | 24.9%
CC(NC(=O)NCc1ccoc1)c1ccc2c(c1)CCC(=O)N2 (centres undefined) | 36.4%
CC(=O)N1CCC(c2nc3ccc(-c4cccc(F)c4)cn3n2)CC1 | 79.2%
Cc1cccc(COC[C@]23COC[C@H]2CN(C(=O)c2ccsc2)C3)n1 | -29.9%
O=C(NCc1ccc(Cl)s1)c1ccc(N2CCOC2=O)cc1 | 72.2%
Cc1occc1C(=O)N1CCC2(CCC(C(=O)NCC3CC3)O2)CC1 (centres undefined) | -5.94%
O=S(=O)(c1cccnc1)N1C[C@H]2CC[C@@H](C1)N(Cc1ccccc1)C2 | 18.6%
CCN1CCN(C(=O)Cn2nc(C(F)(F)F)c(Br)c2C2CC2)CC1 | 30.8%
c1cnc(N2CCO[C@H]3CN(CC4CCCC4)C[C@H]32)cn1 | 42.1%
CCOc1nc2cnccc2n(CC(=O)NCc2ccco2)c1=O | 46.7%
COCCN1CCC2(CC1)CC(NC(=O)CN(C)C)c1ccccc1O2 (centres undefined) | 54.3%
O=C(Cc1ccsc1)N1CCCC(c2n[nH]c3nccnc23)C1 (centres undefined) | 59.1%
NC(=O)c1ccc(C(=O)N2CCCC(n3ccnc3)C2)s1 (centres undefined) | 23.4%
C[C@@H]1CN(CCCOc2ccc(F)cc2)CC[C@@]1(O)C1CCOCC1 | 7.24%
Cc1ccc(CN2CC[C@@H](N3CCOCC3)[C@@H]2Cc2cccnc2)o1 | 12.1%
COc1ccc(CNC(C)Cn2cccn2)cc1F (centres undefined) | 59.4%
